# Data taken from PubChem BioAssay.
# “And” between values parts separate entries of the source, which are not always exact repeats. Identical values can stand only once. For some assays here: Potency and affinity values are given separately. The list shows a part of the results. The source made the active and inactive calls.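 Rule for the calls, unless noted: active = GFP response above 150% of the DMSO level; inconclusive = fewer than 70 events counted for a yeast strain; inactive = the rest.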
# How the values were obtained:
# [1] = biological target: Cell division control protein 42 homolog (Homo sapiens) (UniProt P60953); test: activated mutant Cdc42 GTP-binding inhibitors, dose response, biochemical, multiplex bead flow cytometry, Bodipy-FL-GTP (AID 1333;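 active = fitted half-maximal concentration within the tested dose range, moderate curve steepness, a statistically real signal drop, and little compound fluorescence or tag-binding interference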)
# [2] = biological target: Cell division control protein 42 homolog (Homo sapiens) (UniProt P60953); test: wildtype Cdc42 GTP-binding inhibitors, dose response, biochemical, multiplex bead flow cytometry, Bodipy-FL-GTP (AID 1334;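 active = fitted half-maximal concentration within the tested range, moderate curve steepness, significant signal drop, and little compound fluorescence or bead-linkage interference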); conditions: bead-based flow cytometry, Bodipy-FL-GTP binding to GST-Cdc42; at 100 µM (top of the series) unless noted
# [3] = biological target: GTPase HRas (Homo sapiens) (UniProt P01112); test: inhibitors of GTP binding to wildtype Ras, dose response, biochemical, multiplex bead flow cytometry (AID 1335;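 active = fitted half-maximal concentration within 10 nM to 100 µM, steepness 0.5 to 2, significant signal drop, low assay interference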); conditions: bead-based flow cytometry, Bodipy-GTP binding to GST-Ras; at 100 µM (top of the series) unless noted
# [4] = tested on: Ras-related protein Rab-7a (dog), GTP binding; test: Rab7 GTP binding inhibitors, potency, dose response, biochemical, wildtype, multiplex bead flow cytometry (AID 1336; call rule not given here)
# [5] = biological target: Ras-related C3 botulinum toxin substrate 1 (Homo sapiens) (UniProt P63000); test: wildtype Rac1 GTP binding inhibitors, dose response, biochemical, multiplex bead flow cytometry (AID 1340;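 active = dose curve with midpoint inside tested range, moderate steepness, plateau gap beyond fit error, low compound glow and bead-link interference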); conditions: GST-Rac1 beads, Bodipy-FL-GTP binding; at 100 µM (top of the series) unless noted
# [6] = biological target: GTPase HRas (Homo sapiens) (UniProt P01112); test: activated Ras mutant GTP binding inhibitors, dose response, biochemical, multiplex bead flow cytometry (AID 1341;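 active = dose-response curve with midpoint inside the tested range, moderate steepness, significant amplitude and little compound fluorescence or bead-attachment interference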;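 note: GST-tagged constitutively activated Ras mutant immobilized on beads and multiplexed with other GTPases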)
# [7] = biological target: Regulator of G-protein signaling 16 (Homo sapiens) (UniProt O15492); test: modulators of RGS–Galpha-o binding, primary screen, biochemical, multiplexed beads, flow cytometry, RGS4/7/8/16/19 (AID 1504); conditions: multiplexed bead flow cytometry, measured here: RGS16 interaction, at 10 µM;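 note: fluorescently labeled Galpha-o bound to GDP with aluminium fluoride binding biotinylated RGS beads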
# [8] = biological target: Regulator of G-protein signaling 19 (Homo sapiens) (UniProt P49795); test: as above; conditions: multiplexed bead flow cytometry, measured here: RGS19 interaction, at 10 µM
# [9] = biological target: Regulator of G-protein signaling 7 (Homo sapiens) (UniProt P49802); test: as above; conditions: multiplexed bead flow cytometry, measured here: RGS7 interaction, at 10 µM
# [10] = biological target: Regulator of G-protein signaling 8 (Homo sapiens) (UniProt P57771); test: as above; conditions: multiplexed bead flow cytometry, measured here: RGS8 interaction, at 10 µM
# [11] = disruption of biotin probe capture by avidin, counter-screen for RGS protein interaction modulators, biochemical, flow cytometry, bead-based (AID 1783;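 active = inhibition above 50%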;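 note: median green fluorescence of gated singlet beads compared with DMSO control wells; 0% = DMSO wells and 100% = complete loss of bead fluorescence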); conditions: streptavidin beads, fluorescein-biotin binding; at 10 µM, stronger effect = higher value
# [12] = biological target: Guanine nucleotide-binding protein G(o) subunit alpha (Homo sapiens) (UniProt P09471); test: RGS8-Galphao binding modulators, confirmation, biochemical, multiplexed bead flow cytometry, single concentration (AID 1836; in the data active = binding response below about 72% or above about 130%; inactive = in between;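 note: Galphao activated as GDP AlF4 complex before binding bead RGS8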); conditions: bead-based flow cytometry RGS8-Galphao binding, fluorescence; at 10 µM; actives lie on both sides
# [13] = biological target: Guanine nucleotide-binding protein G(o) subunit alpha (Homo sapiens) (UniProt P09471); test: RGS7-Galphao binding modulators, confirmation, biochemical, multiplexed bead flow cytometry, single concentration (AID 1837; in the data active = response below about 75% or above about 130%; inactive = in between;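 note: fluorescent Galphao activated with GDP and aluminum fluoride binding bead-coupled RGS7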); conditions: bead-based flow cytometry RGS7-Galphao binding; at 10 µM; actives lie on both sides
# [14] = biological target: Regulator of G-protein signaling 16 (Homo sapiens) + Guanine nucleotide-binding protein G(o) subunit alpha (Homo sapiens) (UniProt O15492+P09471); test: modulators of RGS16-Galphao protein binding, confirmation, biochemical, single concentration, multiplexed bead flow cytometry (AID 1838; in the data active = response below about 74% or above about 130%; inactive = in between;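 note: Galphao activated as the GDP aluminium fluoride complex binding bead-coupled RGS16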); conditions: bead-based flow cytometry, at 10 µM, actives lie on both sides
# [15] = biological target: Guanine nucleotide-binding protein G(o) subunit alpha (Homo sapiens) (UniProt P09471); test: modulators of RGS4-Galphao protein binding, confirmation, biochemical, single concentration, multiplexed bead flow cytometry (AID 1840; in the data active = binding response below about 74% or above about 130%; inactive = in between); conditions: at 10 µM, actives lie on both sides
# [16] = biological target: Guanine nucleotide-binding protein G(o) subunit alpha (Homo sapiens) + Regulator of G-protein signaling 19 (Homo sapiens) (UniProt P09471+P49795); test: regulators of RGS19-Galphao binding, confirmation, biochemical, single point, multiplexed bead flow cytometry (AID 1841; in the data active = response below about 50% or above about 160%; inactive = in between;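 note: 100% = no compound control and 0% = blank background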); conditions: bead-based flow cytometry RGS19-Galphao binding; at 10 µM; actives lie on both sides
# [17] = RPL19A-GFP modulators, yeast TOR pathway, confirmation, cell-based, S. cerevisiae, flow cytometry, cherry picks, mother/daughter gates (AID 2270;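 active = GFP response below 50% of the DMSO control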); conditions: S. cerevisiae RPL19A-GFP strain, 3 h, at 10 µM, stronger effect = lower value, 100 = same GFP as DMSO wells
# [18] = LAP4-GFP expression modulators in yeast, confirmation, cell-based, cherry picks, flow cytometry, mother/daughter gates (AID 2271;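 active = GFP response above 150% of the DMSO control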;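 note: ratio of sample to DMSO plate mean so 100% equals DMSO level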); conditions: S. cerevisiae LAP4-GFP strain, 3 h, at 10 µM, stronger effect = higher value, 100 means same as DMSO control
# [19] = modulators of MEP2-GFP levels in yeast, confirmation, S. cerevisiae, flow cytometry GFP, cherry picks (AID 2272;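 active = GFP response above 150% of the DMSO control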;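 note: ratio of well signal to plate DMSO mean so 100% equals DMSO level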); conditions: S. cerevisiae MEP2-GFP strain, 3 h, at 10 µM, stronger effect = higher value
# [20] = AGP1-GFP expression modulators, hit retest, confirmation, cell-based, flow cytometry, S. cerevisiae, cherry picks (AID 2273);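 note: median GFP channel fluorescence over the whole cell population gate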; conditions: S. cerevisiae AGP1-GFP strain, 3 h, at 10 µM
# [21] = modulators of CIT2-GFP expression in yeast, confirmation, S. cerevisiae, GFP fusion, cherry picks, mother/daughter gates (AID 2274); conditions: S. cerevisiae CIT2-GFP strain, flow cytometry, 3 h, at 10 µM, stronger effect = higher value
# [22] = measured here: daughter cell gate
# [23] = measured here: mother cell gate
# [24] = measured here: daughter cell gate response
# [25] = measured here: mother cell gate response
# Chain of Cell division control protein 42 homolog (Homo sapiens) (P60953 whole entry, looked up): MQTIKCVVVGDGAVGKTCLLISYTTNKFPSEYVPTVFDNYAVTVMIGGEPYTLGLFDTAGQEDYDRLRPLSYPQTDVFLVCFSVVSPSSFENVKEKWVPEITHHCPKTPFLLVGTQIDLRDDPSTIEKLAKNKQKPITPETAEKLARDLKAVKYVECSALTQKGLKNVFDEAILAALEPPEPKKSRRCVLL
# Chain of Guanine nucleotide-binding protein G(o) subunit alpha (Homo sapiens) (P09471 whole entry, looked up): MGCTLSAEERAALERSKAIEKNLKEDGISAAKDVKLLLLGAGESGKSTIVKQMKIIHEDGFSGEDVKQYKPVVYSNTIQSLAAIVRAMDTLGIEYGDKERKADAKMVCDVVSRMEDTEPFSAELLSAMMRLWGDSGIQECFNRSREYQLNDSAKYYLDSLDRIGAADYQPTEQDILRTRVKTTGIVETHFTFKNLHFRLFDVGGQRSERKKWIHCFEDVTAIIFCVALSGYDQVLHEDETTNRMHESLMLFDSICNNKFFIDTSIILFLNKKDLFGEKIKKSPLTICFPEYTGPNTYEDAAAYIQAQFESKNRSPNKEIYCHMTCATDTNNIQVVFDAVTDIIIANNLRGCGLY
# Chain of GTPase HRas (Homo sapiens) (P01112 whole entry, looked up): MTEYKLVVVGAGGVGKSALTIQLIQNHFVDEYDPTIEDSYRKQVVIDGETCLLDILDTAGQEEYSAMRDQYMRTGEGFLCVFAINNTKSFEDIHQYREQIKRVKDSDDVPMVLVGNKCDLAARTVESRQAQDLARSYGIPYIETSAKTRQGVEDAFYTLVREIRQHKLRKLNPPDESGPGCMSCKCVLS
# Chain of Regulator of G-protein signaling 16 (Homo sapiens) + Guanine nucleotide-binding protein G(o) subunit alpha (Homo sapiens) (O15492 whole entry, looked up): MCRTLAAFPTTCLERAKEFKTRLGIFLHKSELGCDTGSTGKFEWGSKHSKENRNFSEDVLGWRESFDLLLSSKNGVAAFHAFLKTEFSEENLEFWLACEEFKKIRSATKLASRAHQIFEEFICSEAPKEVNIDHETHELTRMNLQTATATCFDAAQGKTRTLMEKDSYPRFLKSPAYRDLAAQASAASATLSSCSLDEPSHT
# Chain of Regulator of G-protein signaling 16 (Homo sapiens) + Guanine nucleotide-binding protein G(o) subunit alpha (Homo sapiens) (P09471 whole entry, looked up): as the sequence (P09471 whole entry, looked up) above
# Chain of Guanine nucleotide-binding protein G(o) subunit alpha (Homo sapiens) + Regulator of G-protein signaling 19 (Homo sapiens) (P09471 whole entry, looked up): as above
# Chain of Guanine nucleotide-binding protein G(o) subunit alpha (Homo sapiens) + Regulator of G-protein signaling 19 (Homo sapiens) (P49795 whole entry, looked up): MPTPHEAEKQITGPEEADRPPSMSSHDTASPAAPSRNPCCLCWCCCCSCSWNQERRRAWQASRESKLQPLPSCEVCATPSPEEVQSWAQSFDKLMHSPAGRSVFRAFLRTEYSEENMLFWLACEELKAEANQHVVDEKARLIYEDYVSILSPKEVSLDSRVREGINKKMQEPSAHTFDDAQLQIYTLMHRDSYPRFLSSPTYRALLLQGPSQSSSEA
smiles,measurement,setting,value
O=C(OCC1O[C@@H](OC(=O)c2cc(O)c(O)c(O)c2)[C@@H](OC(=O)c2cc(O)c(O)c(O)c2)[C@@H](OC(=O)c2cc(O)c(O)c(O)c2)[C@@H]1OC(=O)c1cc(O)c(O)c(O)c1)c1cc(O)c(O)c(O)c1 (stereo not given in full),outcome,[1],inactive
same,"fluorescence, percent of control (lower = inhibition)",[2],21.1%
same,"GTP binding, percent of control",[3],58.6%
same,outcome,[4],inactive
same,"GTP binding signal, raw median fluorescence (lower = inhibition) (MCF (arbitrary fluorescence units))",[5],145
same,outcome,[6],inactive
same,RGS16–Galpha-o binding response,[7],51.1%
same,RGS19–Galpha-o binding response,[8],-410%
same,RGS7–Galpha-o binding response,[9],20.5%
same,RGS8–Galpha-o binding response,[10],46.9%
same,inhibition,[11],-1.9% (inactive)
same,binding response (% of control),[12],35.2% (active)
same,response (percent of control binding),[13],-10.3% (active)
same,response (% of control binding),[14],29.8% (active)
same,binding response (% of control),[15],-1.02% (active)
same,response (percent of control binding),[16],46.8% [inhibitor] (active)
Cc1cc(C)c(C(=O)Cn2cnc3cc([N+](=O)[O-])ccc3c2=O)cc1C,outcome,[1],inactive
same,"fluorescence, percent of control (lower = inhibition)",[2],34%
same,"GTP binding, percent of control",[3],74.6%
same,outcome,[4],inactive
same,"GTP binding signal, raw median fluorescence (lower = inhibition) (MCF (arbitrary fluorescence units))",[5],161
same,outcome,[6],inactive
same,GFP response vs DMSO,[17],100% (inactive)
same,GFP response vs DMSO,[17]; [22],101%
same,GFP response vs DMSO,[17]; [23],99.8%
same,GFP response relative to DMSO,[18],89.4% (inactive)
same,GFP response relative to DMSO,[18]; [24],88.2%
same,GFP response relative to DMSO,[18]; [25],91.3%
same,GFP response vs DMSO,[19],99.3% (inactive)
same,"GFP response, % of DMSO",[20],102% (inactive)
same,"GFP response, % of DMSO",[21],97.2% (inactive)
same,"GFP response, % of DMSO",[21]; [22],97.6%
same,"GFP response, % of DMSO",[21]; [23],98.2%
O=C(C#Cc1ccccc1)c1cccc([N+](=O)[O-])c1,outcome,[1],inactive
same,"fluorescence, percent of control (lower = inhibition)",[2],50.9% and 49.2%
same,"GTP binding, percent of control",[3],170% and 92.3%
same,outcome,[4],inactive
same,"GTP binding signal, raw median fluorescence (lower = inhibition) (MCF (arbitrary fluorescence units))",[5],92.8
same,outcome,[6],inactive
same,GFP response vs DMSO,[17],92.5% (inactive)
same,GFP response vs DMSO,[17]; [22],95.9%
same,GFP response vs DMSO,[17]; [23],85.9%
same,GFP response relative to DMSO,[18],182% (active)
same,GFP response relative to DMSO,[18]; [24],166%
same,GFP response relative to DMSO,[18]; [25],183%
same,GFP response vs DMSO,[19],121% (inactive)
same,"GFP response, % of DMSO",[20],112% (inactive)
same,"GFP response, % of DMSO",[21],105% (inactive)
same,"GFP response, % of DMSO",[21]; [22],110%
same,"GFP response, % of DMSO",[21]; [23],97.3%
